# In all, about 190,000 compounds went through this assay and about 1,600 (0.84%) were called active. The sample as a whole holds a higher share of actives than the screen did. Values without a mark were called inactive.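 The calls were made as follows: active = inhibition above a set limit, derived from the sample mean plus 3 SD (cut at about 45% in these data); inconclusive = one replicate passes the limit while the other fails; inactive = the rest.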
# Assay: inhibitors of APP translation via 5'UTR reporter, primary screen, APP 5'UTR luciferase, SH-SY5Y cells (AID 1285)
# Conditions: SH-SY5Y APP 5'UTR-luciferase reporter, luminescence; at 2 µM; active compounds read high
row,Structure (SMILES),inhibition
1,CC(=O)Nc1ccc(S(=O)(=O)N2CCN(C(=O)c3ccccc3F)CC2)cc1,94.3% (active)
2,O=C(CNC(c1ccccc1)c1ccccc1)Nc1ccc(F)cc1,-7.4%
3,NS(=O)(=O)c1ccc(NC(=O)COC(=O)c2ccc(Cl)nc2)cc1,-14.1%
4,CCOC(=O)CSC1=C(C#N)C(c2sccc2C)CC(=O)N1 (configuration not stated),93.4% (active)
5,Cc1c(/C=N/N2C(=O)C3C4C=CC(C4)C3C2=O)c2ccccc2n1C (configuration not stated),13.8%
6,COc1cc2c(cc1/C=C1/NC(=O)N(c3ccccc3)C1=O)OCO2,-15.4%
7,O=Cc1cn(Cc2ccccc2)nc1-c1cccnc1,-9.8%
8,COc1ccc(CCNS(=O)(=O)c2ccc(C(=O)NCc3ccco3)cc2)cc1OC,-8.6%
9,Cc1ccc(CC2S/C(=C(/C#N)C(=O)N3CCOCC3)N(c3ccccc3)C2=O)cc1 (configuration not stated),-2.7%
10,CCOC(=O)C1=C(C)Nc2nc3ccccc3n2C1c1cccs1 (configuration not stated),6.6%
11,C/C(CCc1ccccc1)=N\NC(=O)c1ccc(CN2CCOCC2)cc1,-5.3%
12,C/C=C/c1ccc(OCC(O)CN2CCCCCCC2)c(OC)c1 (configuration not stated),-39%
13,Cc1ccc(S(=O)(=O)N(CC(=O)NN=C2CCN(C)CC2)c2ccc(F)cc2)cc1,-21%
14,C[C@@H]1C[C@@H]2O[C@H]2/C=C\C=C\C(=O)Cc2c(Cl)c(O)cc(O)c2C(=O)O1,95% (active)
15,C=CS(=O)c1sc(Cl)c(N2CCOCC2)c1[N+](=O)[O-] (configuration not stated),83.2% (active)
16,CC(=O)Nc1ccc(S(=O)(=O)N2CCN(C3CCCCCCC3)CC2)cc1,-4.6%
17,O=C(O)COc1ccc(-c2nccc(-c3cccs3)n2)cc1,69% (active)
18,C=CCn1c(SCC(=O)NCc2ccccc2)nnc1-c1cc(Br)ccc1O,55.6% (active)
19,CCOC(=O)N1CCN(S(=O)(=O)c2ccc(C(=O)Nc3ccc(F)cc3F)cc2)CC1,92.2% (active)
20,COc1ccccc1CNC(=O)COc1ccc(C)nc1[N+](=O)[O-],-13.3%
21,O=C(CSc1nc2ccc(Nc3nc(N4CCOCC4)nc(N4CCOCC4)n3)cc2s1)NCc1ccco1,-2.6%
22,CC1=NCCN1S(=O)(=O)c1cccc([N+](=O)[O-])c1,11.4%
23,COc1ccc(OC(C)C(=O)NCCc2nc3ccccc3[nH]2)cc1 (configuration not stated),-10.4%
24,COC(=O)CSc1ncnc2c1cnn2-c1ccc(C)cc1C,-3.9%
25,Cc1cc(N2CCOCC2)nc2ccc(NC(=S)N3CCN(Cc4ccccc4)CC3)cc12,-3.7%

row,Structure (SMILES),inhibition
1,CC(=O)Nc1ccc(NC(=O)COc2ncnc3ccccc23)cc1,0.3%
2,O=c1c2cc3c(=O)n(CC4CCCO4)c(=O)c3cc2c(=O)n1CC1CCCO1 (configuration not stated),-21.8%
3,Cc1nnc(-c2ccc(Oc3ccc(C)c(C)c3)c([N+](=O)[O-])c2)o1,11.5%
4,O=[N+]([O-])c1cccc(Nc2c3ccccc3nc3ccccc23)c1,0.1%
5,Cc1cc(C(=O)NNC(=O)CCC2CCCCC2)c(C)o1,-4%
6,Cc1ccc2[nH]c(C)c(CCNC(=O)NC3CCCCC3)c2c1,2.7%
7,Cc1ccc(S(=O)(=O)C2C(=O)NC3(C)CC2c2ccccc2O3)cc1 (configuration not stated),-1.5%
8,CCOC(=O)c1cnc(-n2nc(C)cc2C)nc1-n1nc(C)cc1C,6%
9,CCO/C=C1\C(=O)N(c2ccc(OCC)cc2)C(=O)c2ccccc21,-6.3%
10,C/C(=N\NC(=O)c1ccc(CSc2nc(C)cc(C)n2)cc1)C1CCCCC1,-23.6%
11,O=[N+]([O-])c1cccc(/C([O-])=C(/C(=S)Nc2ccccc2F)[n+]2ccccc2)c1,-11.7%
12,COc1cccc(/C=N\NC(=O)C2=NNC(=O)C2C)c1O (configuration not stated),-73.4%
13,O=c1c([N+](=O)[O-])cccn1Cc1ccc(F)cc1Cl,-2.2%
14,CCCn1c(N)c(C(=O)CSc2nc3ccccc3c(=O)n2-c2ccc(OC)cc2)c(=O)[nH]c1=O,-3.9%
15,CCOc1cc(N2CCOCC2)c(OCC)cc1NC(=O)C1=NN(c2cccc(C)c2)C(=O)CC1,-5.2%
16,Cc1ccc(NC(=O)c2ccc(Oc3ncccn3)cc2)cc1,-39.8%
17,O=C(COc1ccc(Cl)cc1[N+](=O)[O-])N1CCCCC1,-4%
18,COc1ccc(CC(=O)N/N=C(\C)c2ccccn2)cc1,23.4%
19,COCCOC(=O)C1=C(C)NC(=O)CC1c1cc2c(cc1Br)OCO2 (configuration not stated),3.7%
20,COc1ccc(C(=O)NN(C)c2nc(-c3ccccc3)cc(C)c2S(C)(=O)=O)cc1,-3.3%
21,N#CC1=C(N)Oc2c(sc3ccccc23)C1c1ccco1 (configuration not stated),56.2% (active)
22,O=C(NCCCN1CCOCC1)c1ccc([N+](=O)[O-])cc1[N+](=O)[O-],-18.1%
23,CCOc1cccc(-n2nnnc2-c2ccc(OC)cc2)c1,65.8% (active)
24,CC(Oc1ccccc1)C(=O)NN1Cc2ccccc2C1=N (configuration not stated),-15%
25,CSc1nc(-c2ccccc2)nc(C(Cl)Cl)n1,48.7% (active)

row,Structure (SMILES),inhibition
1,CN(NC(=O)c1ccccc1)c1nc2ccccc2nc1C(F)(F)F,-3.6%
2,CNc1ccc(NC(C)=O)cc1[N+](=O)[O-],-17.6%
3,O=C(Nc1cccc([N+](=O)[O-])c1)c1ccc2c(c1)OCO2,-43.1%
4,CC(C)CC(=O)NC(=S)Nc1ccc(F)cc1F,-8.3%
5,CCOC(=O)c1ccc(N2C(=O)CC(N3CCN(C(=O)c4ccccc4)CC3)C2=O)cc1 (configuration not stated),-5.3%
6,CCN(C(=O)CSc1nc2ccccc2n1CC)C1CCS(=O)(=O)C1 (configuration not stated),-8%
7,COC(=O)c1cc2c(ccn2C)n1C,-10.6%
8,Cc1c(Cl)c([N+](=O)[O-])nn1CCCC(=O)Nc1cc(Cl)ccc1Cl,-6.1%
9,Cc1cccc(N2C(=O)SC(SC(=Nc3ccccc3)Nc3ccccc3)C2=O)c1 (configuration not stated),-14.2%
10,CC(Sc1nnnn1C)C(=O)NC(=O)NC1CCCCC1 (configuration not stated),-31%
11,Cc1c(Cl)c([N+](=O)[O-])nn1Cc1ccc(C(=O)N/N=C\c2cc(Cl)ccc2O)o1,68.5% (active)
12,Cc1ccc(-c2cc(=O)c3ccc(Cl)cc3[nH]2)cc1,-13.4%
13,COc1cccc(/C=N/Nc2ncc(C(F)(F)F)cc2Cl)c1O,80.5% (active)
14,COc1cc2c(cc1OC)CN(C(=O)c1cc(=O)c3ccccc3o1)CC2,13.7%
15,CN1CCN(C(=O)CCc2nc(-c3ccc(Cl)cc3)no2)CC1,9.1%
16,C=CCn1c(SCc2ccc(Cl)c(Cl)c2)nnc1C(CO)NC(=O)c1ccc(OC)cc1 (configuration not stated),-13.3%
17,Cc1ccc(C(=O)OC2CCCN(C)C2)cc1 (configuration not stated),5.1%
18,CCCCC(C(=O)OCC(=O)c1ccc(OC)cc1)N1C(=O)c2ccccc2C1=O (configuration not stated),7.1%
19,COc1ccc(/C=N/Nc2nc3ccccc3c(=O)[nH]2)cc1,-92.9%
20,O=c1c2c(nc3cc(-c4cccc(Cl)c4)[nH]n13)CCCC2,-158%
21,CCOc1ccccc1NC(=O)CCc1ccc(C)o1,9.7%
22,O=C(NCc1ccco1)C(=O)c1cn(CC(=O)N2CCCCCC2)c2ccccc12,-1.5%
23,Cc1ccc(CNC(=O)C2CC(=O)N(C3CCCCCCC3)C2)cc1 (configuration not stated),-17.8%
24,COc1cccc(-c2nn(-c3ccccc3)cc2/C=C(\C#N)C(=O)NCCCn2ccnc2)c1,14.7%
25,O=C1CCCc2c1nc(-c1cccc(Cl)c1)n2O,94.3% (active)

row,Structure (SMILES),inhibition
1,CCNC(=O)CCc1nc(-c2ccc(C(C)(C)C)cc2)no1,51.8% (active)
2,CCOC(=O)CSc1ncc(-c2cccc(Cl)c2)cn1,-2.7%
3,CSCC[C@H](NC(=O)NC1CCCC1)C(=O)O,20.9%
4,COc1ccc(C(CCNCc2ccccc2F)c2ccc(F)cc2)cc1 (configuration not stated),50.4% (active)
5,CCOc1ccc(-n2c(O)c(/C=N/Nc3nnc(C)c(=O)[nH]3)c3ccccc3c2=O)cc1,-5.3%
6,O=C(NNC(=S)Nc1ccccc1)c1cccc(S(=O)(=O)N2CCOCC2)c1,-32.5%
7,CN(NC(=O)c1ccccc1F)c1nc(C(F)(F)F)nc2ccccc12,91% (active)
8,COc1ccc2nc(Nc3nc4ccc(NC(C)=O)cc4s3)sc2c1,-20.2%
9,COc1ccc(N2C(=O)CC(SC(C)C)C2=O)cc1 (configuration not stated),-20.2%
10,O=c1cc(-c2ccccc2)[nH]c2cc(F)ccc12,89.6% (active)
11,Cc1ccc(/C=N\n2c(-c3ccccc3)n[nH]c2=S)s1,-4%
12,O=C(CCc1n[nH]c(=O)[nH]c1=O)N/N=C/c1ccc(Br)o1,-6.1%
13,C=CCn1c(C)cc(C2=NNC(=NCC)SC2)c1C,69.1% (active)
14,COc1cc(/C=C2\SC(=S)N(Nc3ncc(C(F)(F)F)cc3Cl)C2=O)cc(OC)c1OC,0.7%
15,COc1cc(OC)cc(C(=O)N[C@H](C(=O)Nc2nc3ccccc3[nH]2)C(C)C)c1,94.9% (active)
16,Cc1nn(C)c(C)c1S(=O)(=O)N1CCC(CO)(Cc2ccc(Cl)cc2)CC1,26.8%
17,COc1cccc(CNCCc2c[nH]c3ccccc23)c1OCc1ccccc1F,-3.5%
18,Cc1cc(C(C)(C)C)cc(S(=O)(=O)Nc2ccc(C(=O)O)cc2)c1C,2.7%
19,COc1cc(/C=N\NC(=O)c2nonc2N)c(OC)cc1Br,1%
20,CN(C(=O)CSc1nnc(N)s1)c1c(N)n(Cc2ccccc2)c(=O)[nH]c1=O,-12.7%
21,O=C(Cc1cccs1)N(CC1CCCO1)C1(C(=O)NC2CCCCC2)CCCCC1 (configuration not stated),-11.4%
22,O=C(Nc1ccon1)c1sc2ccccc2c1Cl,-68.6%
